# Unmarked numbers belong to inactive results. Results filed as inconclusive are left out. Entries that show only a call come without a potency. The source made the active and inactive calls. Unless noted, calls come from the whole dose curve; as a rule, active = well fitted curve in the direction sought with a large enough effect; inconclusive = small, poorly fitted or top-dose-only effect, or another doubt; inactive = no such curve, though single readings can be large; an effect the other way counts as inactive or inconclusive. Where a SMILES comes first, the peptide text is derived from it.
# Legend:
# [1] = target: Cytochrome P450 1A2 (Homo sapiens) (UniProt P05177); test: p450-cyp1a2 (AID 410; calls by dose curve; note: potency is the fitted concentration of half-maximal effect)
# Sequence of Cytochrome P450 1A2 (Homo sapiens) (P05177 whole entry, looked up): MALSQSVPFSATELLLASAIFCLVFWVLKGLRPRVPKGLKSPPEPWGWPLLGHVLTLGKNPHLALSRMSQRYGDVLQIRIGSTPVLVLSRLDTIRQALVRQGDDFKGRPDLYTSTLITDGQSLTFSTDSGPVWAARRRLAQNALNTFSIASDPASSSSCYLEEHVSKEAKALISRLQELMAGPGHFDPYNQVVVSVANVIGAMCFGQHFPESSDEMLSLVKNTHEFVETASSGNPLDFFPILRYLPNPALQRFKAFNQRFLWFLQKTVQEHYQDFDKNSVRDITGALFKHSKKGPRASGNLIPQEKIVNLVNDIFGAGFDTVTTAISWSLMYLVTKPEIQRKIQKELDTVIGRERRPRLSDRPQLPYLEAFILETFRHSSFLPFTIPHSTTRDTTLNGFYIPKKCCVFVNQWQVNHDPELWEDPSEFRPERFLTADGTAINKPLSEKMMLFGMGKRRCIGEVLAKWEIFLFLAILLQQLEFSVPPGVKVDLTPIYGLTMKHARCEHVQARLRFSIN
# How it was run: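 20nM CYP1A2, 100uM Luciferin-ME (=Km), 100mM KPO4; cpd 10 min RT; +NADPH regen, 60 min RT; stop/detect 20 min; luminescence. Normalized to furafylline 57 uM = full inhibition.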
# [2] = target: Glucocorticoid receptor (Homo sapiens) (UniProt P04150); test: GR-GFP Redistribution (AID 450;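 active = compounds whose dose series gives a full or clear partial fitted curve of increased nuclear translocation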; note: potency is the fitted concentration of half-maximal effect); conditions: U2OS GR-GFP nuclear translocation, laser cytometry, 2 h
# Sequence of Glucocorticoid receptor (Homo sapiens) (P04150 whole entry, looked up, the tested form may be a part): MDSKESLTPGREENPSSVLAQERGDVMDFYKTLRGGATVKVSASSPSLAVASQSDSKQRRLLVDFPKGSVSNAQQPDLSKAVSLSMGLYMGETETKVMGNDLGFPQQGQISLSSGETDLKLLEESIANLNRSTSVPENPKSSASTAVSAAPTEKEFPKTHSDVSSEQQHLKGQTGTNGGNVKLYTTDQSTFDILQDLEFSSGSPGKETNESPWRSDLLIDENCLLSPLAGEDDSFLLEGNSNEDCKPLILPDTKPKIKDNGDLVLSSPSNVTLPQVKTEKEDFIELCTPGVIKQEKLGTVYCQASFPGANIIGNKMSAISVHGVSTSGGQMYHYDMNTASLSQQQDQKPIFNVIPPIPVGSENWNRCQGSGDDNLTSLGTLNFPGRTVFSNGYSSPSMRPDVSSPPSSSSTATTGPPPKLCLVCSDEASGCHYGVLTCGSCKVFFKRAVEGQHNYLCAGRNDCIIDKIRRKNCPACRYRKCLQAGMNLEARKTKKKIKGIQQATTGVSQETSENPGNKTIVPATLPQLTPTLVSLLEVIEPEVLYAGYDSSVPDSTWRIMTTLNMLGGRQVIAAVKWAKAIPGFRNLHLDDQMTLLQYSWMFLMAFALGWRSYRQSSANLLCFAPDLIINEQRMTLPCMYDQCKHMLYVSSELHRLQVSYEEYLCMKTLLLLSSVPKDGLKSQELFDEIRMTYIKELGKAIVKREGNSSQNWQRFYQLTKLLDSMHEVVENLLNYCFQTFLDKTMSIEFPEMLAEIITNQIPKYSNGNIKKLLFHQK
# [3] = target: Glucocorticoid receptor (Homo sapiens) (UniProt P04150); test: GR-EFC Redistribution (AID 451; calls by dose curve; note: potency is the fitted concentration of half-maximal effect); conditions: CHO-K1 GR-EFC translocation, beta-gal luminescence, 2 h
# How it was run: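 Translocation of GR-ED fusion to nuclear EA restores b-gal, read by luminescence after 1 h room-temperature detection. Engineered CHO-K1 biosensor cells, 1,000/well, exposed 2 h at 37 C to titrations up to 46 uM final.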
# [4] = target: Mitogen-activated protein kinase 10 (Mus musculus) (UniProt Q61831); test: JNK3 AlphaScreen Assay (AID 530; active = well fitted curve in either direction with a large enough effect, not every such curve was filed as active;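 note: kinase came from lysate of stimulated human HepG2 cells; signal reports phosphorylation of biotinylated GST-cJun 1-79 at Ser73 with 10 µM ATP; series mostly up to about 57 µM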)
# How it was run: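 Kinase buffer: 20 mM Tris-HCl pH 7.6, 10 mM MgCl2, 1 mM DTT, 0.1 mM Na3VO4, 0.01% Tween-20; ATP 10 uM. Substrate biotin-GST-cJun(1-79), enzyme from activated HepG2 lysates. Detection by Ser73 phospho-antibody AlphaScreen.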
# [5] = target: 3',5'-cyclic-AMP phosphodiesterase 4B (Homo sapiens) (UniProt Q07343); test: qHTS Assay for Inhibitors of PDE-IV (AID 607; active = well fitted activation curve with a large enough effect in the main read-out, with a control signal flat, not every such curve was filed as active)
# Sequence of 3',5'-cyclic-AMP phosphodiesterase 4B (Homo sapiens) (Q07343 whole entry, looked up): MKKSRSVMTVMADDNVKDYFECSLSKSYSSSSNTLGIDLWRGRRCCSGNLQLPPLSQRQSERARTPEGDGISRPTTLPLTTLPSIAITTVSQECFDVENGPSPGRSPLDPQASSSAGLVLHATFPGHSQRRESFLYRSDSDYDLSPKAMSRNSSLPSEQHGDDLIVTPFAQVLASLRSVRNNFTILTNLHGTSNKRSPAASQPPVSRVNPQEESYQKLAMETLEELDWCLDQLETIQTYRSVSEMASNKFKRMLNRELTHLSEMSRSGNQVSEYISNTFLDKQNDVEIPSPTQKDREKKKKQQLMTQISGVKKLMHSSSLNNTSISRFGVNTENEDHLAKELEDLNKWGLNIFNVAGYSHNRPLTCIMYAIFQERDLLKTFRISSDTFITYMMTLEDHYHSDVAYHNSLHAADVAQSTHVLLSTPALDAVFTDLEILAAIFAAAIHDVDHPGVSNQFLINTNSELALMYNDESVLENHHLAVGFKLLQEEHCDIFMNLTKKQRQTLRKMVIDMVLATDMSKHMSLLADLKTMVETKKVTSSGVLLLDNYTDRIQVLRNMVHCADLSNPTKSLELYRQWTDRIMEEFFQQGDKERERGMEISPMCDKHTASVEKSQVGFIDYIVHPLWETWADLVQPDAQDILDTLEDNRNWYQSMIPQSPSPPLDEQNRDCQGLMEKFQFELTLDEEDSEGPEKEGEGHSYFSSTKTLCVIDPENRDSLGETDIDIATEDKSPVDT
# How it was run: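 HEK293 ACTOne cells with CNG channel (1000/well), endogenous PDE4; membrane potential dye, compounds up to 22.9 uM final. Fluorescence Ex 535/Em 590; RO 20-1724 (100 uM final) as reference.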
# [6] = target: Cytochrome P450 3A4 (Homo sapiens) (UniProt P08684); test: qHTS Assay for Activators of Cytochrome P450 3A4 (AID 885); note: nearly all actives have a fitted effect of over 65% in size
# Sequence of Cytochrome P450 3A4 (Homo sapiens) (P08684 whole entry, looked up): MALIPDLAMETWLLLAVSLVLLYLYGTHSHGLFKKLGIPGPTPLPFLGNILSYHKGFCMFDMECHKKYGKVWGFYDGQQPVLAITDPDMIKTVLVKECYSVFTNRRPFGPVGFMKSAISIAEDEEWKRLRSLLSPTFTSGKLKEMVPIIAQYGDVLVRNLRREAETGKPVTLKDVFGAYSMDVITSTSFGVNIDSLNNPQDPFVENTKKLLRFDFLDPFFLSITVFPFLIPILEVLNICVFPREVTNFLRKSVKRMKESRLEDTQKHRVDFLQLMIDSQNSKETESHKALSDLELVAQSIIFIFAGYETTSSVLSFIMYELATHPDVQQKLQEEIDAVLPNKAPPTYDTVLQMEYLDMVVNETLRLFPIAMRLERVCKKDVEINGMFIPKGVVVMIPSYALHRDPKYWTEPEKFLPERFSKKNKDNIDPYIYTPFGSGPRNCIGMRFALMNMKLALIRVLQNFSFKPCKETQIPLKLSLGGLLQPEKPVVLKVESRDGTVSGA
# How it was run: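 Human CYP3A4 dealkylates Luciferin-PPXE to luciferin, which luciferase detection converts to light. Substrate was at its KM (25uM), buffer 200mM KPO4, reaction 60 min at RT.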
# [7] = target: DNA dC->dU-editing enzyme APOBEC-3G (Homo sapiens) (UniProt Q9HC16); test: qHTS for inhibitors of Vif-A3G interactions: Validation (AID 588379)
# Sequence of DNA dC->dU-editing enzyme APOBEC-3G (Homo sapiens) (Q9HC16 whole entry, looked up): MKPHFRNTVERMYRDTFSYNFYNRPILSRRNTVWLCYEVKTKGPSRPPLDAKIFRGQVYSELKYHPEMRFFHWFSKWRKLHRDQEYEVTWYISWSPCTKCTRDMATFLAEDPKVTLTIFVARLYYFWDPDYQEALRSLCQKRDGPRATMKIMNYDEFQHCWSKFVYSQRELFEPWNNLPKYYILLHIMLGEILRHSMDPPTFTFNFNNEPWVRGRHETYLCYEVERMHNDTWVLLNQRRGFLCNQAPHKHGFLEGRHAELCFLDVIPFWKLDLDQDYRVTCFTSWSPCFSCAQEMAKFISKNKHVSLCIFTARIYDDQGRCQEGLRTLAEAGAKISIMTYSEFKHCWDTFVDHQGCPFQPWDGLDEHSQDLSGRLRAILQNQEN
# How it was run: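 Yellow fluorescence (Ex 488, Em 500-530) of Vif-coexpressing HeLa A3G-eYFP cells, scanned by Acumen cytometer, reports blocked A3G degradation. Cells plated at 700/well overnight at 37 deg C before compound addition, then a further overnight compound incubation at 37 deg C.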
# [8] = tested on: Zika virus NS2B-NS3 protease; test: Primary screen GU AMC qHTS for Zika virus inhibitors (AID 1347154); note: nearly all actives have a fitted effect of over 70% in size
# How it was run: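 Fluorogenic AMC-substrate cleavage by noncovalent NS2B-NS3 protease complex (25 nM, pH 8.0 Tris buffer with Tween 20) followed for 15 minutes at room temperature (~20% conversion). Percent inhibition from ex340/em450 signal change, fitted by 4-parameter Hill equation.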
# [9] = Confirmatory qHTS for small molecule stabilizers of the endoplasmic reticulum resident proteome: Secreted ER Calcium Modulated Protein (SERCaMP) assay (AID 1508628); note: nearly all actives have a fitted effect of over 40% in size; note: potency is the fitted concentration of half-maximal effect
# How it was run: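 GLuc-SERCaMP-expressing SH-SY5Y cells, pretreated 16 h with compound, are challenged with thapsigargin to empty ER calcium stores; after 4 h, coelenterazine is added directly to the medium and luminescence is imaged.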
# [10] = Primary qHTS for small molecule stabilizers of the endoplasmic reticulum resident proteome: Secreted ER Calcium Modulated Protein (SERCaMP) assay (AID 1508630); note: potency is the fitted concentration of half-maximal effect
# How it was run: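 The SH-SY5Y reporter protocol was run at 3 concentrations up to 38.3 uM (primary) or 11 concentrations (follow-up): 16 h compound, 100 nM thapsigargin for 4 h, then extracellular luciferase luminescence.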
# [11] = target: Ubiquitin carboxyl-terminal hydrolase 1 (Homo sapiens) (UniProt O94782); test: Inhibitors of USP1/UAF1: Pilot qHTS (AID 504865);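 note: rhodamine fluorescence freed from ubiquitin-rhodamine substrate followed over time; top concentration of the series differs between compounds; nearly all actives have a fitted effect of over 35% in size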
# Sequence of Ubiquitin carboxyl-terminal hydrolase 1 (Homo sapiens) (O94782 whole entry, looked up): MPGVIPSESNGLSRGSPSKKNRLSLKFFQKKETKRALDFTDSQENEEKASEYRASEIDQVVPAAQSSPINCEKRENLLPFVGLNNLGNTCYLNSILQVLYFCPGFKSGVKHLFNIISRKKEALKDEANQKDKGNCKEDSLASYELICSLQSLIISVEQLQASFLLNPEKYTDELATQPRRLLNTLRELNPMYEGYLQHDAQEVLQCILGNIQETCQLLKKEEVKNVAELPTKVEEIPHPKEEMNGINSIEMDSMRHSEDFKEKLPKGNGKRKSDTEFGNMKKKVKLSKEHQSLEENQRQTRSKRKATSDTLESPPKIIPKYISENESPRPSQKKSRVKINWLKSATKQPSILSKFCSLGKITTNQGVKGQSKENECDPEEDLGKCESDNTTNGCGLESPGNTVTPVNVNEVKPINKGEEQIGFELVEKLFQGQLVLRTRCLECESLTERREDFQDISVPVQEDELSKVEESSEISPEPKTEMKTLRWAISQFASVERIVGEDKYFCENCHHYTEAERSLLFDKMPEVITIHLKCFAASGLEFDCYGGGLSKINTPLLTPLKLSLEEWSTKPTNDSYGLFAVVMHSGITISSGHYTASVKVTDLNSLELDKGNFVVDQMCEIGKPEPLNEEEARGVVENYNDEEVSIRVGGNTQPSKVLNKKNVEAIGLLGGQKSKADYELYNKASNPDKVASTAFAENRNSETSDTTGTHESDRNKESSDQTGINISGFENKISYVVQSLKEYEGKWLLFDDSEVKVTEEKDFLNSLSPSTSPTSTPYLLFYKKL
# How it was run: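 Enzyme-free wells gave the negative control, while test wells held 1nM USP1/UAF1 preincubated with compound for 15 min at room temperature. Ub-Rho at 150nM final started the reaction, and fluorescence at 480/540 nm was recorded kinetically.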
# [12] = Cell Viability qHTS for small molecule stabilizers of the endoplasmic reticulum resident proteome (AID 1508629); conditions: cell viability counter-screen, 100 nM thapsigargin for final 4 h;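 note: compound exposure about 46 h in total before the viability read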; note: potency is the fitted concentration of half-maximal effect;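 for max response: human SH-SY5Y neuroblastoma cells carrying the GLuc-SERCaMP reporter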
smiles,measurement,setting,value
Oc1ccc2c3c1O[C@H]1c4c(c5ccccc5n4Cc4ccccc4)C[C@]4(O)[C@H](C2)N(CC2CC2)CC[C@@]314,Potency,[1],31.6 µM (active)
same,Potency,[2],> 46 µM
same,Potency,[3],> 46 µM
same,outcome,[4],inactive
same,Potency,[5],inactive
same,Potency,[6],inactive
same,Potency,[7],inactive
same,Potency,[8],inactive
same,Potency,[9],inactive
Cc1[nH]c2ccc(Cl)cc2c1C1=CCNCC1,Potency,[8],inactive
same,Potency,[10],35.5 µM (active)
CC(C)(O)C1O[C@H]2CC[C@@]3(C)[C@@](O)(CC[C@H]4Cc5c([nH]c6ccccc56)[C@@]43C)C2=CC1=O (stereo partly specified),Potency,[8],inactive
same,Potency,[9],39.8 µM (active)
same,Potency,[10],inactive
CC(C)[C@H](NC(=O)[C@H](CCC(=O)O)NC(=O)[C@H](Cc1ccccc1)NC(=O)[C@H](C)NC(=O)[C@@H](N)Cc1ccc(O)cc1)C(=O)N[C@H](C(=O)NCC(N)=O)C(C)C,"activity change, negative = inhibition",[8],2.64% [at 6.83 µM]
same,"activity change, negative = inhibition",[10],-11.9% [at 3.88 µM]
CC(=O)C1=C(O)[C@@H]2[C@@H]3c4c[nH]c5cccc(c45)C[C@@H]3C(C)(C)N2C1=O,Potency,[1],12.6 µM (active)
same,Potency,[2],> 46 µM
same,Potency,[3],> 46 µM
same,outcome,[4],inactive
same,Potency,[6],inactive
same,Potency,[11],inactive
same,Potency,[7],inactive
same,Potency,[8],inactive
same,max response,[12],-1.84%
same,Potency,[10],inactive
CN1[C@@H]2CC[C@H]1CC(OC(c1ccc(F)cc1)c1ccc(F)cc1)C2 (stereo partly specified),Potency,[2],> 46 µM
same,Potency,[3],> 46 µM
same,Potency,[11],inactive
same,Potency,[7],inactive
same,Potency,[8],inactive
same,Potency,[12],25.1 µM (active)
CN1CC[C@@]2(c3cccc(O)c3)Cc3nc4ccccc4cc3C[C@H]2C1,Potency,[2],> 46 µM
same,Potency,[3],> 46 µM
same,outcome,[4],inactive
same,Potency,[11],inactive
same,Potency,[7],inactive
same,Potency,[8],inactive
same,max response,[12],-3.73%
N#Cc1c(Oc2cccc(OS(=O)(=O)CCCC(F)(F)F)c2)cccc1C(F)(F)F,Potency,[8],inactive
same,Potency,[10],inactive
C[C@@H]1O[C@H](C[N+](C)(C)C)C[C@@H]1O,Potency,[8],inactive
same,Potency,[10],inactive
CC[C@H](C)[C@H](NC(=O)[C@H](CCCN=C(N)N)NC(=O)[C@H](CCCN=C(N)N)NC(=O)[C@H](CC(C)C)NC(=O)[C@H](Cc1ccccc1)NC(=O)CNC(=O)CNC(=O)[C@@H](N)Cc1ccc(O)cc1)C(=O)O,"activity change, negative = inhibition",[8],10.8% [at 6.83 µM]
same,"activity change, negative = inhibition",[10],-13% [at 3.88 µM]
NCC(CS(=O)(=O)O)c1ccc(Cl)cc1 (stereo unspecified),Potency,[8],inactive
same,Potency,[10],inactive
O[C@@H]1CCCN2C[C@@H](O)[C@@H](O)C12 (stereo partly specified),Potency,[8],inactive
same,Potency,[10],inactive
CN(CC(=O)N[C@H](CO)Cc1ccccc1)C(=O)[C@H](CCS(C)=O)NC(=O)[C@@H](N)Cc1ccc(O)cc1 (stereo partly specified) (HELM PEPTIDE1{Y.[CS(=O)CC[C@H](N[*:1])C(=O)[*:2]].[Sar].[OC[C@H](Cc1ccccc1)N[*:1]]}$$$$V2.0),"activity change, negative = inhibition",[8],16.9% [at 6.83 µM]
same,"activity change, negative = inhibition",[10],-13.2% [at 3.88 µM]
N#CC(C#N)=Cc1cc(O)c(O)c([N+](=O)[O-])c1,Potency,[8],inactive
same,Potency,[10],inactive
CC1=C2CC3C(CC=C4C[C@@H](O)CC[C@@]43C)[C@@H]2CC[C@]12O[C@@H]1C[C@H](C)CN[C@H]1[C@H]2C (stereo partly specified),Potency,[8],inactive
same,Potency,[10],inactive
CCCCC/C=C\C[C@@H](/C=C/C=C\C/C=C\CCCC(=O)O)OO,"activity change, negative = inhibition",[8],11.4% [at 0.59 µM]
same,"activity change, negative = inhibition",[10],-39.3% [at 0.478 µM]
CCCCCCCCCCCCCCCC(=O)OC[C@H](COP(=O)([O-])OCC[N+](C)(C)C)OC(C)=O,"activity change, negative = inhibition",[8],9.56% [at 6.83 µM]
same,"activity change, negative = inhibition",[10],-14.9% [at 3.88 µM]
c1ccc(C2CNCc3ccccc32)cc1 (stereo unspecified),Potency,[8],inactive
same,Potency,[10],inactive

# — PubChem BioAssay (NCATS)
